Results as given in PubChem BioAssay (NCATS).
Inconclusive results are not listed. Activity calls are given as the source filed them. Unless noted, the call rests on the fitted dose curve.

What was measured:
[1] = target: Estrogen receptor (Homo sapiens) (UniProt P03372); assay: qHTS assay for small molecule antagonists of estrogen receptor alpha signaling (AID 588513; active means well fitted curve in the direction sought with a large enough effect in the signal ratio, with a control signal flat, not every such curve was filed as active; the % refers to the signal ratio; further: on the % scale 0 is the no-effect control and ±100 the full control effect)
Procedure, shortened: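 ER-alpha-UAS-bla GripTite HEK 293 cells in medium with 2% charcoal/dextran-treated FBS were preincubated 4 h at 37 C, dosed with compound (1:2 titration), stimulated with 0.5nM 17-beta-estradiol for 18 h, then read by CCF4 beta-lactamase fluorescence.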

[2] = target: Estrogen receptor (Homo sapiens) (UniProt P03372); assay: qHTS assay for small molecule agonists of estrogen receptor alpha signaling (AID 588514);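 further: 0% = vehicle only and 100% = reference agonist; nearly all actives have a fitted effect of over 70% in size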
Procedure, shortened: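 Efficacy is expressed against 20 nM 17-beta-estradiol (100%) and DMSO basal (0%); EC50 from Hill equation. Assay: beta-lactamase reporter in ER-alpha-UAS-bla HEK 293 cells, 18 h compound incubation, CCF4 detection.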

[3] = qHTS assay for small molecule antagonists of peroxisome proliferator-activated receptor delta signaling (AID 588535); details: HEK293T PPARd-UAS-bla, beta-lactamase FRET ratio, 18 h; 460 nm channel;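 further: cells co-treated with a PPAR-delta agonist as stimulator during compound exposure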
Procedure, shortened: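 Titrations were run on PPAR-delta-UAS-bla HEK293T cells in charcoal/dextran-stripped serum, incubated 18 h at 37 C. CCF4 fluorescence (460/530 nm) after 2 h RT; Hill equation yields IC50 and maximal response.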

[4] = target: Vitamin D3 receptor (Homo sapiens) (UniProt P11473); assay: qHTS assay for small molecule antagonists of vitamin D receptor signaling (AID 588541);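 further: receptor activated by calcitriol during compound treatment; series mostly up to about 77 µM; on the % scale 0 is the no-effect control and ±100 the full control effect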
Procedure, shortened: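 Antagonist-mode beta-lactamase reporter assay: HEK293T VDR-UAS-bla cells were exposed to titrated compound alongside 1-alpha,25-dihydroxyvitamin D3 at 3 nM final for 16 h. Values were normalized to the 50 nM agonist control and DMSO basal, with IC50 and efficacy from Hill equation fits.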

[5] = target: Vitamin D3 receptor (Homo sapiens) (UniProt P11473); assay: qHTS assay for small molecule agonists of vitamin D receptor signaling (AID 588543);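 further: 0% = DMSO basal and 100% = reference agonist control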
Procedure, shortened: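 GeneBLAzer VDR-UAS-bla HEK293T cells in 2% charcoal-stripped FBS medium were dosed with compound titrations for 16 h at 37 °C; CCF4 β-lactamase readout (405 nm ex, 460/530 nm em). EC50 and efficacy from Hill fits, normalized to 50 nM calcitriol (100%) and DMSO (0%).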

[6] = qHTS assay for small molecule agonists of retinoid X receptor alpha signaling (AID 588544); details: HEK293T RXRa-UAS-bla, beta-lactamase reporter, 18 h; 530 nm emission;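 on activation: 0% = DMSO basal wells and 100% = reference agonist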
[7] = target: Retinoic acid receptor RXR-alpha (Homo sapiens) (UniProt P19793); assay: as above
[8] = qHTS assay for small molecule antagonists of retinoid X receptor alpha signaling (AID 588546; active means well fitted inhibition curve with a large enough effect in the signal ratio, with a control signal flat, not every such curve was filed as active; the % refers to the signal ratio;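 further: cells stimulated with 9-cis-retinoic acid as agonist; on the % scale 0 is the no-effect control and ±100 the full control effect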); details: HEK293T RXRa-UAS-bla, beta-lactamase ratio, antagonist mode; measured here: W530 green channel, cytotoxicity proxy
Procedure, shortened: (§1)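 Beta-lactamase reporter inhibition, read as CCF4 fluorescence ratio (ex 405, em 460/530 nm) after 2 h at RT. HEK293T UAS-bla cells, 2500/well, were stimulated with 9-cis-RA at 500 or 100 nM final alongside test compound for 18 h at 37 C.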

[9] = target: Retinoic acid receptor RXR-alpha (Homo sapiens) (UniProt P19793); assay: as above; details: HEK293T RXRa-UAS-bla, beta-lactamase ratio, antagonist mode
Procedure, shortened: as §1

[10] = target: Thyroid hormone receptor beta (Homo sapiens) (UniProt P10828); assay: qHTS assay for small molecule antagonists of thyroid hormone receptor beta signaling (AID 588547; active means well fitted inhibition curve with a large enough effect in the signal ratio, with a control signal flat, not every such curve was filed as active; the % refers to the signal ratio;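 further: cells stimulated with 0.4 nM T3 agonist during compound exposure; series mostly up to about 77 µM; on the % scale 0 is the no-effect control and ±100 the full control effect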); details: TR-UAS-bla HEK293, beta-lactamase ratio, antagonist mode, 18 h
Procedure, shortened: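 Inhibition of T3-driven (0.4nM final) beta-lactamase reporter activity was measured over 0.59 nM to 92 uM compound after 18 h at 37 C. The cells were GripTite HEK293 TR-UAS-bla in charcoal/dextran-stripped serum, with CCF4 ratio read-out and IC50 from Hill fits.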

[11] = qHTS assay for small molecule activators of the p53 signaling pathway (AID 651743; active means well fitted activation curve with a large enough effect in the signal ratio, not every such curve was filed as active; the % refers to the signal ratio; further: series mostly up to about 92 µM; % of control where 0% means no effect); details: HCT-116 p53RE-bla, beta-lactamase FRET ratio, 16 h; activation: stronger effect = higher value
Procedure, shortened: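 After 16 hours compound treatment at 37 C, HCT-116 cells stably expressing p53RE-driven beta-lactamase were loaded with LiveBLAzer B/G FRET substrate for 2 hours at room temperature. Fluorescence intensity served as the p53 activation read-out.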

[12] = qHTS assay for environmental chemicals that activate the Aryl hydrocarbon Receptor (AhR) signaling pathway (AID 651777; active means well fitted curve in the direction sought with a large enough effect; an effect the other way counts as inactive or inconclusive; further: % of control where 0% means no effect; nearly all actives have a fitted effect of over 15% in size); details: 1A2-DRE human hepatoma cells, luciferase, 24 h; activation: stronger effect = higher value
Procedure, shortened: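 AhR activation is scored as a rise in luciferase from a stable DRE–CYP1A2 promoter construct in human hepatoma cells. Treatment lasts 24 hr at 37 C; detection uses One-Glo after 30 min at room temperature.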

[13] = target: Peroxisome proliferator-activated receptor alpha (Homo sapiens) (UniProt Q07869); assay: qHTS assay for small molecule agonists of the peroxisome proliferator-activated receptor alpha (PPARalpha) signaling pathway (AID 651778; active means well fitted curve in the direction sought with a large enough effect; an effect the other way counts as inactive or inconclusive; further: % of control where 0% means no effect); details: PathHunter PPARalpha complementation, chemiluminescence, 6 h; max response: stronger effect = higher value
Procedure, shortened: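 Chemiluminescence from complemented enzyme reported PPARalpha activation in cells after 6 hr of compound treatment at 37 C. The detection reagent was incubated for 60 min at room temperature, and compounds were scored as agonists.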

[14] = qHTS assay for small molecule agonists of the antioxidant response element (ARE) signaling pathway measured by Nrf2-dependant transcriptional activity (AID 720636; active means well fitted curve in the direction sought with a large enough effect in the repeat runs; an effect the other way counts as inactive or inconclusive;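 further: HepG2 cells with an ARE-driven luciferase reporter; % of control where 0% means no effect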)
Procedure, shortened: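 First, ARE-luc HepG2 cells attached for 6 hr at 37 C in 1% dialyzed FBS medium. Next, compound or DMSO was added and incubated 16 hr. Finally, ONE-Glo reagent was added and luminescence measured after 30 min.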

[15] = qHTS assay for small molecule agonists of the antioxidant response element (ARE) signaling pathway measured by Nrf2-dependant transcriptional activity - cell viability counter screen (AID 720653; active means well fitted curve in the direction sought with a large enough effect in the repeat runs; an effect the other way counts as inactive or inconclusive; further: on the % scale 0 is the no-effect control and ±100 the full control effect); details: ARE-bla HepG2 viability, CellTiter-Glo ATP luminescence, 16 h; max response: stronger effect = lower value
Procedure, shortened: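 Cytotoxicity counter screen: intracellular ATP quantified by CellTiter-Glo luminescence in the same ARE-bla HepG2 plates, after 16 h compound exposure and a 2 h beta-lactamase substrate step.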

[16] = qHTS assay for cell viability of HEK293 cells (AID 743288; active means well fitted curve in the direction sought with a large enough effect; an effect the other way counts as inactive or inconclusive; further: on the % scale 0 is the no-effect control and ±100 the full control effect; nearly all actives have a fitted effect of over 50% in size); details: ATP luminescence (CellTiter-Glo), 18 h; max response: stronger effect = lower value
Procedure, shortened: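 After 18 h compound exposure at 37 C, parental HEK293 cells (2,000/well) are lysed with CellTiter-Glo and luminescence is read following 30 min at room temperature.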

[17] = qHTS assay for cell viability of the p53RE-bla HCT-116 cell line (AID 743292; active means well fitted curve in the direction sought with a large enough effect; an effect the other way counts as inactive or inconclusive; further: on the % scale 0 is the no-effect control and ±100 the full control effect; nearly all actives have a fitted effect of over 55% in size)
Procedure, shortened: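 Quantitative high-throughput format: compounds in DMSO were pinned onto p53RE-bla HCT-116 cells (4,000/well) and incubated 16 h at 37 C. Total intracellular ATP, read by CellTiter-Glo luminescence, reflects viable cell number.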

[18] = target: Nuclear receptor subfamily 1 group I member 2 (Rattus norvegicus) (UniProt Q9R1A7); assay: qHTS assay for small molecule activators of the rat pregnane X receptor (rPXR) signaling pathway (AID 651751; call rule not given here; further: 0% is about no effect); details: rPXR reporter cells, luciferase (One-Glo), 24 h
[19] = qHTS assay for small molecule activators of the human pregnane X receptor (PXR) signaling pathway (AID 720659; call rule not given here; further: 0% is about no effect)
[20] = target: Thyroid hormone receptor beta (Homo sapiens) (UniProt P10828); assay: qHTS assay for small molecule agonists of thyroid hormone receptor beta signaling (AID 588545);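 further: 0% = DMSO only and 100% = 10 nM T3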
Procedure, shortened: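 Stimulation of a TR-driven beta-lactamase reporter was quantified in GripTite HEK 293 cells. Compound series ran for 18 hrs; curves were normalized to T3 and DMSO controls and fitted to yield EC50.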

Peroxisome proliferator-activated receptor alpha (Homo sapiens), sequence (Q07869 whole entry, looked up): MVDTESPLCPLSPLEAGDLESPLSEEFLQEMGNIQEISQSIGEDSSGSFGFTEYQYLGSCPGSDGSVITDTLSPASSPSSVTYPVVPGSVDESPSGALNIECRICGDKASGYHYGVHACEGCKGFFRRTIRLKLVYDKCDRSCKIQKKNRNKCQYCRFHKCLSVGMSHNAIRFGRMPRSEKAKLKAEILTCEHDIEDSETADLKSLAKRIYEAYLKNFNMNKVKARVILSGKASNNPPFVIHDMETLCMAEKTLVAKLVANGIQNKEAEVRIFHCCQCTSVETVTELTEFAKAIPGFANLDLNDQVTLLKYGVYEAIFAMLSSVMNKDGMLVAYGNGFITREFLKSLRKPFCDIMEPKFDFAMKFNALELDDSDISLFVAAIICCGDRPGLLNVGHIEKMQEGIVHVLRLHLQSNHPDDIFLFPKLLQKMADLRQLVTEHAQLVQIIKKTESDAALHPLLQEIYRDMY
Vitamin D3 receptor (Homo sapiens), sequence (P11473 whole entry, looked up): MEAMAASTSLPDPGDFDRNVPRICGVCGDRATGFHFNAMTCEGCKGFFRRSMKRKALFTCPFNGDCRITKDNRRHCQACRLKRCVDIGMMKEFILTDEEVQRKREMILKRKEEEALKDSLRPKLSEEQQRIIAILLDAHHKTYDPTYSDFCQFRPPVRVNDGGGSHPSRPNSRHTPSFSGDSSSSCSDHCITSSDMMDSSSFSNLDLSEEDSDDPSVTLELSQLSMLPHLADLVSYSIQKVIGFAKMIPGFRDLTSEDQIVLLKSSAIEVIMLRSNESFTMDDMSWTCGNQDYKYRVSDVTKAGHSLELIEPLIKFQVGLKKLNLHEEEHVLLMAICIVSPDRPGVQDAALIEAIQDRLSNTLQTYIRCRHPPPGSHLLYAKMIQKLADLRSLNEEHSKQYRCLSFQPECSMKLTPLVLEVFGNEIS
Retinoic acid receptor RXR-alpha (Homo sapiens), sequence (P19793 whole entry, looked up): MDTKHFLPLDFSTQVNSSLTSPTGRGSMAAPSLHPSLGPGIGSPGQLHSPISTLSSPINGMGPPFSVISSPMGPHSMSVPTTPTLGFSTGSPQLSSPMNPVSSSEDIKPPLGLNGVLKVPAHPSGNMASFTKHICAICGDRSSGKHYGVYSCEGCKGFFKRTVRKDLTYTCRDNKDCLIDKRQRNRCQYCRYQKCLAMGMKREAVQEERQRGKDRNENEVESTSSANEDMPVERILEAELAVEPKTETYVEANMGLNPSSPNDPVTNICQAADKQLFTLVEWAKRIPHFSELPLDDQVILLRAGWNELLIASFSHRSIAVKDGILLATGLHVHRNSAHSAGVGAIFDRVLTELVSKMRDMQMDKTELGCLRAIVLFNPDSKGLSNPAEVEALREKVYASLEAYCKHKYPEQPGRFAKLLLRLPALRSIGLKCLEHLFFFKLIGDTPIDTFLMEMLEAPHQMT
Nuclear receptor subfamily 1 group I member 2 (Rattus norvegicus), sequence (Q9R1A7 whole entry, looked up): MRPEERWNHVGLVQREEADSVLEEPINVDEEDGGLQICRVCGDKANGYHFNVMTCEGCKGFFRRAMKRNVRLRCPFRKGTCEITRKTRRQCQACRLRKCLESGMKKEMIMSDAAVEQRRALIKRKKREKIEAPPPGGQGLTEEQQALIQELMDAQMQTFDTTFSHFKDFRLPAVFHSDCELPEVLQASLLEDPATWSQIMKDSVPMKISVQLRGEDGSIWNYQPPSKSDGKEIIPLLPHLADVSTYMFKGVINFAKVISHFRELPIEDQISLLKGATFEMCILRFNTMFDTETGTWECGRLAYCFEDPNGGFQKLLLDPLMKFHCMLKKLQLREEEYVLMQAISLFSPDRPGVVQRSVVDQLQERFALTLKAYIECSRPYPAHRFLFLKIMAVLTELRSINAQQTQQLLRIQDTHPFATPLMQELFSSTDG
Thyroid hormone receptor beta (Homo sapiens), sequence (P10828 whole entry, looked up): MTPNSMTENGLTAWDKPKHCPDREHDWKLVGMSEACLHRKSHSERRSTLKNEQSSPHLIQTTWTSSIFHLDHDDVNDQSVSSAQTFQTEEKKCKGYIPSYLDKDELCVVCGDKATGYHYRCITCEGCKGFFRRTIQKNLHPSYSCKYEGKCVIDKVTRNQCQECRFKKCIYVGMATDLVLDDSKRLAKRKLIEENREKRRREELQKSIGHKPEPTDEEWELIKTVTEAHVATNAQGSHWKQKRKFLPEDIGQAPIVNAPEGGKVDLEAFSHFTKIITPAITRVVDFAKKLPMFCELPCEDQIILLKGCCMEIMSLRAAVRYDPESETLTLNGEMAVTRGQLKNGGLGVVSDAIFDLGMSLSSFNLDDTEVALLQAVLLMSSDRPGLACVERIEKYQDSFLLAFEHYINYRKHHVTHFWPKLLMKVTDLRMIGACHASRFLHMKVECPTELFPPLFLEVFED
Estrogen receptor (Homo sapiens), sequence (P03372 whole entry, looked up): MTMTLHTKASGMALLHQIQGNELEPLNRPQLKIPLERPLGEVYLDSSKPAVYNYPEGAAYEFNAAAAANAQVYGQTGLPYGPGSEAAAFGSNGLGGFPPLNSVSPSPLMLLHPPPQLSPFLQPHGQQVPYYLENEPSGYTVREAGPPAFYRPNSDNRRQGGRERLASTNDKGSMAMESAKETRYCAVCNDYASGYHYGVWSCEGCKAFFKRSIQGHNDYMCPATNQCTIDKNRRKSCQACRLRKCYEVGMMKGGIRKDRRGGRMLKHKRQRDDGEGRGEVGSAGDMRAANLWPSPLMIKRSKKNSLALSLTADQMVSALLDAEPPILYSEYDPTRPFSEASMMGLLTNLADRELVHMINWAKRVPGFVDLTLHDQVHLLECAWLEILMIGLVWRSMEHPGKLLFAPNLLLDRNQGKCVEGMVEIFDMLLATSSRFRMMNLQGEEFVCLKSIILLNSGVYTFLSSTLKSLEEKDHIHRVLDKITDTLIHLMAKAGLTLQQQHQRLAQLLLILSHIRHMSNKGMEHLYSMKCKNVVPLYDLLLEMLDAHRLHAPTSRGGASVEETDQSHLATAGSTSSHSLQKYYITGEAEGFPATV

| Structure (SMILES) | Potency [1] | Potency [2] | max response [3] | Potency [4] | outcome [5] | max response [6] | Potency [7] | max response [8] | max response [9] | activity change % (negative = inhibition) [10] | activation [11] | activation [12] | max response [13] | Potency [14] | max response [15] | max response [16] | Potency [17] | max response [18] | outcome [19] | Potency [20] |
| --- | --- | --- | --- | --- | --- | --- | --- | --- | --- | --- | --- | --- | --- | --- | --- | --- | --- | --- | --- | --- |
| CS/C(=N\O)C(=O)N(C)C | inactive | inactive | 31.5% | inactive | inactive | 6.39% | inactive | 0.656% | -15.6% (inactive) | -12.9% (inactive) | -0.3% (inactive) | -0.34% (inactive) | -1.04% (inactive) | inactive | -5.16% (inactive) | -6.73% (inactive) | inactive | -0.0731% (inactive) | inactive |  |
| CCCCCCCCCc1ccccc1 | inactive | inactive | 1.13% | inactive |  | -8.55% | inactive | -10.2% | 2.35% (inactive) | 0.977% (inactive) | -0.95% (inactive) |  |  | inactive | 4.47% (inactive) | 2.81% (inactive) | inactive | 1.1% (inactive) | inactive | inactive |
| CCc1cccc(C)c1N(C(=O)CS(=O)(=O)O)[C@@H](C)COC | inactive | inactive | 24.1% | inactive | inactive | -8.42% | inactive | 9.75% | -22.6% (inactive) | -18.4% (inactive) | 3.16% (inactive) | -0.669% (inactive) |  | inactive | -5.93% (inactive) | -5.4% (inactive) | inactive | -5.94% (inactive) | inactive | inactive |
| Cn1c(=O)[nH]c(=O)n(C2CCC(O)CC2)c1=O (configuration not stated) | inactive | inactive | 54.4% | inactive | inactive | -1.18% | inactive | -1.59% | -0.444% (inactive) | 3.03% (inactive) | 2.9% (inactive) | 1.88% (inactive) | -2.74% (inactive) |  | 7.46% (inactive) | -0.781% (inactive) | inactive | -2.03% (inactive) | inactive | inactive |
| CC(=O)N(CCN(C(C)=O)C(C)=O)C(C)=O | inactive | inactive | 30.1% |  | inactive | -4.71% | inactive | -2.01% | -5.17% (inactive) | -8.71% (inactive) | 0.892% (inactive) | -3.27% (inactive) | 0.299% (inactive) | inactive | -1.28% (inactive) | -0.359% (inactive) | inactive | -0.996% (inactive) | inactive |  |
